Experimental data published in PubChem BioAssay AID1159580 (chemical genetic matrix, 2015).
Where “and” joins values, the source holds several entries; their conditions need not be identical. Identical values can stand only once. The campaign covered roughly 5,500 compounds. About 2,000 (36%) were called active. Inconclusive results (about 18%) are left out. No stated cut-off is given here; in the data, active means normalized growth mostly below about 0.91 (no sharp cut-off); inconclusive means no clear call, values can overlap the other calls; inactive means mostly above about 0.92. This is one part of the list.

Assay: chemical genetic growth profiling, strain panel (AID 1159580);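 further: tested at 20 µM; growth read once vehicle control cultures reached saturation at 30 °C; 1 = growth at the plate median or of vehicle wells; lower values mean less growth of the strain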
Settings: S. cerevisiae deletion strains, growth OD

Measured: normalized growth

COc1nc(NC(C)C)nc(NC(C)C)n1
inactive: locus YAL013W, strain DEP1, active compounds read low 1.01 | locus YAL021C, strain ccr4, active compounds read low 0.991 | locus YAL026C, strain drs2, active compounds read low 1.04 | locus YAL030W, strain snc1, active compounds read low 1.02 | locus YBL061C, strain skt5, active compounds read low 1.03 | locus YBR009C, strain hhf1, active compounds read low 1.06 | locus YBR021W, strain FUR4, active compounds read low 1.04 | locus YBR023C, strain chs3, active compounds read low 1.03 | locus YBR171W, strain sec66, active compounds read low 1.02 | locus YBR229C, strain ROT2, active compounds read low 0.999 | locus YBR231C, strain swc5, active compounds read low 1.02 | locus YBR279W, strain paf1, active compounds read low 1.01 | locus YCL011C, strain gbp2, active compounds read low 1.02 | locus YCL016C, strain dcc1, active compounds read low 1.01 | locus YCL029C, strain bik1, active compounds read low 1.02 | locus YCL069W, strain vba3, active compounds read low 1.01 | locus YCR088W, strain abp1, active compounds read low 1.02 | locus YDL005C, strain med2, active compounds read low 1.02 | locus YDL035C, strain GPR1, active compounds read low 1.02 | locus YDL040C, strain nat1, active compounds read low 1 | locus YDL074C, strain BRE1, active compounds read low 1.05 | locus YDL101C, strain DUN1, active compounds read low 1.02 | locus YDL134C, strain PPH21, active compounds read low 1 | locus YDL185W, strain tfp1, active compounds read low 1.03 | locus YDL192W, strain arf1, active compounds read low 1.03 | locus YDR001C, strain nth1, active compounds read low 1.02 | locus YDR069C, strain doa4, active compounds read low 1.02 | locus YDR101C, strain arx1, active compounds read low 1.01 | locus YDR137W, strain rgp1, active compounds read low 1.02 | locus YDR150W, strain NUM1, active compounds read low 1.01 | locus YDR159W, strain sac3, active compounds read low 1.07 | locus YDR162C, strain NBP2, active compounds read low 1.01 | locus YDR195W, strain ref2 0.995 | locus YDR297W, strain sur2, active compounds read low 1.03 | locus YDR318W, strain mcm21, active compounds read low 1.02 | locus YDR334W, strain swr1, active compounds read low 1.01 | locus YDR335W, strain msn5, active compounds read low 1.01 | locus YDR388W, active compounds read low 1.03 | locus YDR392W, strain spt3, active compounds read low 1.01 | locus YDR502C, strain sam2, active compounds read low 1.02 | locus YEL003W, strain gim4, active compounds read low 1.02 | locus YEL037C, strain rad23, active compounds read low 1.02 | locus YEL061C, strain CIN8 (second series), active compounds read low 1.03 | locus YEL061C, strain CIN8, active compounds read low 1 | locus YER015W, strain faa2, active compounds read low 1.02 | locus YER016W, strain bim1, active compounds read low 1.01 | locus YER110C, active compounds read low 1.02 | locus YER111C, strain swi4, active compounds read low 1.02 | locus YER155C, strain BEM2 (second series), active compounds read low 1.03 | locus YER155C, strain BEM2, active compounds read low 1.01 | locus YER167W, strain BCK2, active compounds read low 1.01 | locus YFR010W, strain ubp6, active compounds read low 1.03 | locus YGL078C, strain dbp3, active compounds read low 1.01 | locus YGL086W, strain mad1, active compounds read low 1.01 | locus YGL167C, strain pmr1, active compounds read low 1.02 | locus YGL173C, strain kem1, active compounds read low 1.04 | locus YGL227W, strain vid30, active compounds read low 1.04 | locus YGL240W, strain doc1, active compounds read low 1.02 | locus YGL248W, strain PDE1, active compounds read low 1.01 | locus YGL253W, strain hxk2, active compounds read low 1.03 | locus YGR078C, strain PAC10, active compounds read low 1.02 | locus YGR135W, strain pre9, active compounds read low 1.02 | locus YGR229C, strain SMI1, active compounds read low 1.02 | locus YGR252W, strain gcn5, active compounds read low 1.05 | locus YHR013C, strain ard1, active compounds read low 1.03 | locus YHR027C, strain rpn1, active compounds read low 1.03 | locus YHR030C, strain SLT2, active compounds read low 1.01 and 1.07 | locus YHR079C, strain IRE1 (second series), active compounds read low 1.02 | locus YHR079C, strain IRE1, active compounds read low 1.03 | locus YHR094C, strain hxt1, active compounds read low 1.01 | locus YHR129C, strain ARP1, active compounds read low 1.01 | locus YHR142W, strain chs7, active compounds read low 1.04 | locus YHR200W, strain rpn10, active compounds read low 1.01 | locus YIL066C, strain RNR3, active compounds read low 1.02 | locus YIL073C, strain SPO22, active compounds read low 1.08 | locus YIL125W, strain kgd1, active compounds read low 1.01 | locus YIR030C, strain dcg1, active compounds read low 1.01 | locus YJL092W, strain hpr5, active compounds read low 1.02 | locus YJL095W, strain BCK1 (second series), active compounds read low 1.04 | locus YJL095W, strain BCK1, active compounds read low 1.01 and 1.06 | locus YJL115W, strain asf1, active compounds read low 1.02 | locus YJL129C, strain trk1, active compounds read low 1.02 | locus YJL134W, strain LCB3, active compounds read low 1.01 | locus YJL154C, strain vps35, active compounds read low 1.01 | locus YJL164C, strain tpk1, active compounds read low 1.01 | locus YJL166W, strain qcr8, active compounds read low 1.03 | locus YJL168C, strain set2, active compounds read low 1.02 | locus YJL187C, strain SWE1 (second series), active compounds read low 1.01 | locus YJL187C, strain SWE1, active compounds read low 1 | locus YJR043C, strain POL32, active compounds read low 1.03 | locus YJR066W, strain TOR1, active compounds read low 1
